From PubChem
DRD3 agonist = activates the human D3 dopamine receptor | D3R DiscoveRx beta-arrestin cells, luminescence, 90 min | max activation, % | actives 0.58% (n = 410,000); in the data active = max activation above about 30%; also: 0% is about no effect
Target sequence (P35462 whole entry, looked up): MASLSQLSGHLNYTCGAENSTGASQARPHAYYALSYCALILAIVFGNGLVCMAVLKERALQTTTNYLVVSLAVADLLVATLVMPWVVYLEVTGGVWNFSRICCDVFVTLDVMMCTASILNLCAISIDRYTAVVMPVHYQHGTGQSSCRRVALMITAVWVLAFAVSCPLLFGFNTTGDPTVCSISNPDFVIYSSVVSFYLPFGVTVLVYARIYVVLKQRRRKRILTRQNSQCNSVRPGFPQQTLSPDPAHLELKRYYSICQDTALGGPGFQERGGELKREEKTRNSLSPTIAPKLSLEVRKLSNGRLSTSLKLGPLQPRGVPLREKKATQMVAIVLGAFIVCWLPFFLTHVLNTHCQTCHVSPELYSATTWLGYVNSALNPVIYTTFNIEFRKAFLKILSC
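Cells at 1500/well, incubated overnight, then treated with pinned compounds (dopamine as control) for 90 min at 37 degrees C. DiscoveRx reagent added for 30 - 60 minutes at room temperature; luminescence read.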
GLP1R inv ag = GLP-1 receptor (human) inverse agonism. P43220. HEK293 GLP-1R CRE-luciferase, luminescence, 24 h; GLP-1R form is constitutively active. Potency, µM (titrated, usually from 38.3 µM), for the others: top-dose activity change, negative = inhibition, most hits filed as inhibitors. actives 1.6% (n = 410,000); also: potency is read from the fitted curve at half-maximal effect; % is scaled to controls: 0 for no effect and ±100 for the full control effect; nearly all actives have a fitted effect of over 55% in size
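Assay principle: reduced luminescence from a cAMP-responsive reporter in HEK293 cells co-expressing a constitutively active GLP-1R. Conditions: 24 hr compound incubation, 37 deg C, 5% CO2.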
GLP1R ag = agonists of human GLP-1 receptor | AID 624172 | HEK293 GLP-1R CRE-luciferase, luminescence, 4-6 h; cells express a hypersensitive GLP-1R form | actives 0.007% (n = 380,000) | Potency, µM (doses to about 45.6 µM), for inactives: at the top dose activation, usual class: activators; also: potency is read from the fitted curve at half-maximal effect; % of control where 0% means no effect
D3 antag = D3 dopamine receptor (human) antagonism. P35462. D3R cells, DiscoveRx beta-arrestin luminescence, antagonist mode; active compounds read low. max response, negative = inhibition, %. actives 2.5% (n = 360,000); in the data active = max response below about -50%; inconclusive = no clear call, values can overlap the other calls; also: % is scaled to controls: 0 for no effect and ±100 for the full control effect
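Cells plated overnight at 1500 cells/well, then exposed to library compounds with dopamine controls for 90 minutes at 37 degrees C. DiscoveRx reagent added for 30–60 minutes at room temperature; luminescence read, quantitative HTS format.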
Starred values were filed as active, the others as inactive; u = inconclusive; x = no result given; [ ] = dose if it differs, or a comment. Hits are enriched below; roughly 4.3% of the tested compounds scored in any of these assays. Unless noted, calls follow the shape of the dose curve; as a rule, active = well fitted curve in the direction sought with a large enough effect; inconclusive = small, poorly fitted or top-dose-only effect, or another doubt; inactive = no such curve, though single readings can be large; an effect the other way counts as inactive or inconclusive.

SMILES	DRD3 agonist	GLP1R inv ag	GLP1R ag	D3 antag
CCCc1[nH][nH]c(=O)c1C(c1ccc(Br)cc1)C(C#N)C#N (configuration not stated)	-11.0	0.0%	-2.1%	0.0
CCOC(=O)C1CCN(c2ncnc3c2nc2n3CCCCC2)CC1	1.4	18.3%	1.4%	x
NS(=O)(=O)c1ccc(NC(=S)NCc2ccc(Cl)cc2)cc1	-21.2	3.98µM*	2.2%	0.0
N/C(=N\OC(=O)CCCN1C(=O)c2ccccc2C1=O)c1ccccn1	2.4	-0.7%[7.66 µM]	3.7%	1.9
CCn1cc(CCCC(=O)NCc2ccccc2OC)c2ccccc21	-3.6	u	-4.0%	u
CC(C)c1nnc(NC(=O)C2CCCCC2)s1	-1.1	10.6%	18.8%	17.2
NC(=O)SCC(=O)Nc1ccc(Cl)cc1	-10.5	u	-5.0%	-52.7*
O=C(Cn1c(=O)nc(-c2ccccc2)c2cc(Cl)ccc21)NCc1ccccc1	32.4*	0.1%	x	x
CC(=O)Nc1ccc(CNc2nc(NC(C)C)nc3cc(-c4ccccc4)sc23)cc1	2.6	11.2µM*	-13.3%	-9.7
CCCCN(CCCC)CCNC(=O)c1cn(C)c2ccc(S(=O)(=O)N3CCOCC3)cc2c1=O	6.4	-5.7%	x	x
COc1ccccc1C(=O)N(CCC1CCCN1C)c1nc2ccccc2s1 (configuration not stated)	-11.6	3.55µM*	-4.3%	1.9
Cc1ccc(N(CC(=O)Nc2ccc3c(c2)OCCO3)S(C)(=O)=O)cc1	-12.3	7.8%	3.9%	-89.2*
CC(C)CC(COCc1cccc(Cl)c1)N1CCN(C(=O)c2ccc(C(F)(F)F)cc2)CCC1=O (configuration not stated)	6.5	10µM*	-2.3%	25.4
COc1ccc(NC(=O)C2C3C=CC(C3)C2C(=O)NCc2ccco2)c(OC)c1 (configuration not stated)	0.5	2.3%	-9.8%	-55.7*
COc1cc(Cl)c(C)cc1NC(=O)CC1Oc2ccccc2NC1=O (configuration not stated)	1.3	-29.5%	x	x
Cc1cc2c(cc1S(=O)(=O)Nc1cccc(C#N)c1)OCC(=O)N2	4.7	10.9%	x	x
Cc1ccc(Cl)cc1N1CCN(C(=O)c2cc3c(=O)[nH]c4ccccc4c3n2C)CC1	70.8*	-18.3%	6.0%	23.5
Cc1cc(Br)ccc1OCCCCN1CCCCC1	-12.0	u	0.8%	-50.9*
OC(CNCc1ccccc1)c1ccccc1 (configuration not stated)	-18.1	-3.2%	23.8%	9.5
CCc1cccc(NC(=O)CCNS(=O)(=O)c2ccc3c(c2)CCN3C(C)=O)c1	0.5	2.3%	x	x
COc1ccc(-c2nnc(Nc3nc4c(OC)cccc4s3)o2)c(OC)c1	-3.6	-31.6%	-0.9%	-68.0*
CCCOc1ccc(C(=O)CCNc2ccc(C)c(Cl)c2)cc1	-12.1	2.2%	-4.7%	-83.7*
CCCCc1nnc(SCc2cc(=O)c3cc(C(=O)OCC)ccc3[nH]2)n1C	8.8	15.5%	x	x
COc1ccc(NC(=O)CNC(=O)c2nn(-c3ccc(OC)c(Cl)c3)c(=O)c3ccccc23)c(OC)c1	30.4*	-2.9%	19.8%	81.6
CCOc1cc(C(=O)Nc2ccc3nc(Nc4cccc(Cl)c4)cc(C)c3c2)cc(OCC)c1OCC	0.4	5.62µM*	-0.8%	x
SMILES	DRD3 agonist	GLP1R inv ag	GLP1R ag	D3 antag
CC1=C(C)CS(=O)N(S(=O)(=O)c2ccc(Cl)cc2)C1 (configuration not stated)	-2.6	-14.4%	-20.3%	-88.4*
S=C(NCc1ccccc1)C(=S)NCc1ccccc1	3.5	10µM*	10.5%	-17.9
CN(Cc1ccccc1)C(=O)c1cccc(NC(=O)Cc2ccc(NC(=O)C3CCN(C(=O)CCc4ccccc4)CC3)cc2)c1	78.2*	u	-3.7%	43.8
O=C(CSc1nn(-c2ccccc2)c(=S)s1)Nn1cnnc1	-0.5	10.2%	-1.2%	-84.9*
COc1ccccc1N1CCN(CC(O)COc2ccc(C)cc2C)CC1 (configuration not stated)	-20.3	u	0.5%	-93.8*
O=C(NCC1CCCO1)C(c1cccs1)N(Cc1ccccc1Cl)C(=O)c1ccc(-c2ccccc2)[nH]1 (configuration not stated)	-6.8	2.51µM*	-16.1%	u
Cc1c(NS(=O)(=O)c2ccc(C(C)(C)C)cc2)c(=O)n(-c2ccccc2)n1C	4.3	-3.5%	x	x
CC(C)CCc1noc(CN(C)CC2CCN(Cc3ccccc3)CC2)n1	-11.3	-8.1%[7.66 µM]	0.1%	-22.9
CCOc1ccc(NC(=O)c2ccccn2)cc1	-2.7	2µM*	-28.3%	-14.3
Cc1ccccc1OC1(C)CCN(Cc2ccc(-c3ccccn3)cc2)C1 (configuration not stated)	-8.6	-21.2%	-3.5%	-75.4*
CC1(C)C2CCC1(CS(=O)(=O)N1CCC(C(N)=O)CC1)C(=O)C2 (configuration not stated)	0.6	11.7%	-0.4%	0.6
O=c1ccc2cc(S(=O)(=O)Nc3ccc(F)c(Cl)c3)ccc2[nH]1	1.3	13.0%	0.9%	x
S=C(NCc1ccccc1)NCc1ccc(CNC(=S)NCc2ccccc2)cc1	-2.5	-30.3%	-1.2%	-18.8
Cc1ccccc1OCC(O)CN1CCN(c2ccc(Cl)cc2)CC1 (configuration not stated)	1.9	u	2.6%	u
OC(CN1CCN(Cc2ccccc2)CC1)c1ccccc1 (configuration not stated)	-2.5	2.2%	2.4%	-21.6
COc1ccc(NC(=O)N(Cc2nnc3n2CCCCC3)c2ccc(OC)c(Cl)c2)cc1	6.4	13.0%	-0.7%	x
O=C(CN1CCc2ccccc2C1)Nc1ccccc1N1CCCCCC1	-42.9	-9.7%	0.0%	-53.9*
CCOc1ccc(NC(=S)Nc2ccc3nsnc3c2)cc1	-16.4	-3.2%	4.5%	-29.1
CCOc1ccc(CCNC(=O)COC(=O)c2ccc(OC(C)C)cc2)cc1OCC	0.6	u	2.6%	-53.1*
